Test results taken from the supplement of paper PMC8728848.
The full list was thinned out, with the strongest signals kept by preference.

Tests used:
Assay in all cases: glycan array binding signal (z-score within array); higher = stronger binding
Details in all cases: glycan notation: IUPAC condensed, linker removed
[1] = biological target: Fuc(a1-2)Gal(b1-4)GlcNAc(b1-3)Gal(b1-4)GlcNAc(b1-2)Man(a1-3)[Fuc(a1-2)Gal(b1-4)GlcNAc(b1-3)Gal(b1-4)GlcNAc(b1-2)Man(a1-6)]Man(b1-4)GlcNAc(b1-4)GlcNAc
How it was run: (§1)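 The binding signal is a Z-score computed within each array and averaged over linkers. Arrays of the same protein sequence at different concentrations or buffers were also averaged together. Data originate from 3228 arrays in the Consortium for Functional Glycomics database, kept only where the protein sequence was available.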

[2] = biological target: Fuc(a1-2)Gal3S(b1-4)GlcNAc
How it was run: as §1

[3] = biological target: Fuc(a1-2)[Gal(a1-3)]Gal(b1-3)GlcNAc(b1-6)GalNAc
How it was run: as §1

[4] = biological target: Fuc(a1-2)[GalNAc(a1-3)]Gal(b1-3)GlcNAc(b1-3)GalNAc
How it was run: as §1

[5] = biological target: Fuc(a1-2)[GalNAc(a1-3)]Gal(b1-4)GlcNAc(b1-2)Man(a1-3)[Fuc(a1-2)[GalNAc(a1-3)]Gal(b1-4)GlcNAc(b1-2)Man(a1-6)]Man(b1-4)GlcNAc(b1-4)GlcNAc
How it was run: as §1

[6] = biological target: Fuc(a1-2)[GalNAc(a1-3)]Gal(b1-4)GlcNAc(b1-3)GalNAc
How it was run: as §1

[7] = biological target: Fuc(a1-3)[Gal(b1-4)]Glc6S
How it was run: as §1

[8] = biological target: Fuc(a1-3)[Gal(b1-4)]GlcNAc(b1-2)Man
How it was run: as §1

[9] = biological target: Fuc(a1-3)[Gal(b1-4)]GlcNAc(b1-6)GalNAc
How it was run: as §1

[10] = biological target: Gal(a1-4)Gal(b1-4)GlcNAc(b1-2)Man(a1-3)[Gal(a1-4)Gal(b1-4)GlcNAc(b1-2)Man(a1-6)]Man(b1-4)GlcNAc(b1-4)GlcNAc
How it was run: as §1

[11] = biological target: Gal(a1-4)Gal(b1-4)GlcNAc(b1-3)Gal(b1-4)Glc
How it was run: as §1

Gal(b1-3)GalNAc = biological target: Gal(b1-3)GalNAc
How it was run: as §1

[12] = biological target: Gal(b1-3)GalNAc(b1-4)Gal(b1-4)Glc
How it was run: as §1

[13] = biological target: Gal(b1-3)GlcNAc(b1-3)Gal(b1-3)GlcNAc
How it was run: as §1

[14] = biological target: Gal(b1-3)[Fuc(a1-4)]GlcNAc
How it was run: as §1

[15] = biological target: Gal(b1-4)GlcNAc(b1-2)Man(a1-3)[Gal(b1-4)GlcNAc(b1-2)Man(a1-6)][GlcNAc(b1-4)]Man(b1-4)GlcNAc(b1-4)[Fuc(a1-6)]GlcNAc
How it was run: as §1

[16] = biological target: Gal(b1-4)GlcNAc(b1-2)[Gal(b1-4)GlcNAc(b1-4)]Man(a1-3)[Gal(b1-4)GlcNAc(b1-2)Man(a1-6)]Man(b1-4)GlcNAc(b1-4)GlcNAc
How it was run: as §1

[17] = biological target: Gal(b1-4)GlcNAc(b1-2)[Gal(b1-4)GlcNAc(b1-6)]Man(a1-6)[GlcNAc(b1-4)][Gal(b1-4)GlcNAc(b1-2)[Gal(b1-4)GlcNAc(b1-4)]Man(a1-3)]Man(b1-4)GlcNAc(b1-4)[Fuc(a1-6)]GlcNAc
How it was run: as §1

[18] = biological target: Gal(b1-4)GlcNAc(b1-3)Gal(b1-4)GlcNAc(b1-3)Gal(b1-4)GlcNAc(b1-3)Gal(b1-4)GlcNAc(b1-3)Gal(b1-4)GlcNAc(b1-2)Man(a1-3)[Gal(b1-4)GlcNAc(b1-3)Gal(b1-4)GlcNAc(b1-3)Gal(b1-4)GlcNAc(b1-3)Gal(b1-4)GlcNAc(b1-3)Gal(b1-4)GlcNAc(b1-2)Man(a1-6)]Man(b1-4)GlcNAc(b1-4)GlcNAc
How it was run: as §1

Gal(b1-6)Gal = biological target: Gal(b1-6)Gal
How it was run: as §1

Gal3S(b1-3)GlcNAc = biological target: Gal3S(b1-3)GlcNAc
How it was run: as §1

[19] = biological target: Gal3S(b1-4)[Fuc(a1-3)]GlcNAc6S
How it was run: as §1

Gal6S(b1-4)Glc6S = biological target: Gal6S(b1-4)Glc6S
How it was run: as §1

Gal6S(b1-4)GlcNAc = biological target: Gal6S(b1-4)GlcNAc
How it was run: as §1

[20] = biological target: GlcNAc(b1-2)Man(a1-3)[GlcNAc(b1-4)][GlcNAc(b1-2)Man(a1-6)]Man(b1-4)GlcNAc(b1-4)[Fuc(a1-6)]GlcNAc
How it was run: as §1

[21] = biological target: GlcNAc(b1-3)Gal(b1-4)GlcNAc(b1-3)Gal(b1-4)GlcNAc(b1-3)Gal(b1-4)GlcNAc(b1-2)[GlcNAc(b1-3)Gal(b1-4)GlcNAc(b1-3)Gal(b1-4)GlcNAc(b1-3)Gal(b1-4)GlcNAc(b1-6)]Man(a1-6)[GlcNAc(b1-3)Gal(b1-4)GlcNAc(b1-3)Gal(b1-4)GlcNAc(b1-3)Gal(b1-4)GlcNAc(b1-2)Man(a1-3)]Man(b1-4)GlcNAc(b1-4)[Fuc(a1-6)]GlcNAc
How it was run: as §1

[22] = biological target: GlcNAc(b1-3)Gal(b1-4)GlcNAc(b1-3)Gal(b1-4)GlcNAc(b1-3)Gal(b1-4)GlcNAc(b1-3)Gal(b1-4)GlcNAc(b1-2)Man(a1-3)[GlcNAc(b1-3)Gal(b1-4)GlcNAc(b1-3)Gal(b1-4)GlcNAc(b1-3)Gal(b1-4)GlcNAc(b1-3)Gal(b1-4)GlcNAc(b1-2)Man(a1-6)]Man(b1-4)GlcNAc(b1-4)GlcNAc
How it was run: as §1

[23] = biological target: GlcNAc(b1-3)Gal(b1-4)GlcNAc(b1-3)Gal(b1-4)GlcNAc(b1-3)Gal(b1-4)GlcNAc(b1-3)Gal(b1-4)GlcNAc(b1-2)[GlcNAc(b1-3)Gal(b1-4)GlcNAc(b1-3)Gal(b1-4)GlcNAc(b1-3)Gal(b1-4)GlcNAc(b1-3)Gal(b1-4)GlcNAc(b1-6)]Man(a1-6)[GlcNAc(b1-3)Gal(b1-4)GlcNAc(b1-3)Gal(b1-4)GlcNAc(b1-3)Gal(b1-4)GlcNAc(b1-3)Gal(b1-4)GlcNAc(b1-2)Man(a1-3)]Man(b1-4)GlcNAc(b1-4)[Fuc(a1-6)]GlcNAc
How it was run: as §1

[24] = biological target: Man(a1-2)Man(a1-2)Man(a1-6)[Man(a1-3)]Man
How it was run: as §1

[25] = biological target: Man(a1-2)Man(a1-6)[Man(a1-3)]Man(a1-6)[Man(a1-2)Man(a1-2)Man(a1-3)]Man(b1-4)GlcNAc(b1-4)GlcNAc
How it was run: as §1

[26] = biological target: Man(a1-3)[Man(a1-6)]Man(a1-6)[Man(a1-3)]Man
How it was run: as §1

Man(a1-6)Man = biological target: Man(a1-6)Man
How it was run: as §1

[27] = biological target: Neu5Ac(a2-3)Gal(b1-4)GlcNAc(b1-3)Gal(b1-4)GlcNAc(b1-3)GalNAc
How it was run: as §1

[28] = biological target: Neu5Ac(a2-3)Gal(b1-4)GlcNAc(b1-3)Gal(b1-4)GlcNAc(b1-6)[Gal(b1-3)]GalNAc
How it was run: as §1

[29] = biological target: Neu5Ac(a2-3)Gal(b1-4)[Fuc(a1-3)]GlcNAc
How it was run: as §1

[30] = biological target: Neu5Ac(a2-3)Gal6S(b1-4)[Fuc(a1-3)]GlcNAc
How it was run: as §1

[31] = biological target: Neu5Ac(a2-6)Gal(b1-4)GlcNAc(b1-2)Man(a1-3)Man(b1-4)GlcNAc(b1-4)GlcNAc
How it was run: as §1

[32] = biological target: Neu5Ac(a2-6)Gal(b1-4)GlcNAc(b1-3)Gal(b1-4)GlcNAc(b1-6)[Gal(b1-3)]GalNAc
How it was run: as §1

[33] = biological target: Neu5Ac(a2-8)Neu5Ac(a2-3)[GalNAc(b1-4)]Gal(b1-4)Glc
How it was run: as §1

[34] = biological target: Neu5Ac(a2-8)Neu5Ac(a2-8)Neu5Ac(a2-3)Gal(b1-4)Glc
How it was run: as §1

[35] = biological target: Neu5Ac(b2-6)Gal(b1-4)GlcNAc
How it was run: as §1

[36] = biological target: Neu5Gc(a2-8)Neu5Gc(a2-3)Gal(b1-4)GlcNAc
How it was run: as §1

B1: Pwp3 (Candida glabrata) (protein)
chain: MGSSHHHHHHSSGLVPRGSHMASKNPVDFTTVCQFPDNFSKKPGFLATTARLGLWITGNSYKELLNYPGTFTLTTQQASTTTPNIQLRGTDLFTTIYGLTVYPLYLLVELQGYFVPTQSGMYTFSLTGSDDAAIIFIGNPSTFPCDAFKTWPQATANDITVTDSINPSRTLYMVKGVAYPLRIAYYNGLGNGVLNAAFTDPSGTKRTDWNGYIWQYDQCSTCTYK
[1]
  glycan array binding signal (z-score): -0.363
[2]
  glycan array binding signal (z-score): -0.232
[3]
  glycan array binding signal (z-score): 4.02
[4]
  glycan array binding signal (z-score): -0.434
[5]
  glycan array binding signal (z-score): 3.9
[6]
  glycan array binding signal (z-score): 3.75
[7]
  glycan array binding signal (z-score): 5.3
[8]
  glycan array binding signal (z-score): -0.319
[9]
  glycan array binding signal (z-score): -0.516
[10]
  glycan array binding signal (z-score): -0.343
[11]
  glycan array binding signal (z-score): -0.304
Gal(b1-3)GalNAc
  glycan array binding signal (z-score): -0.038
[12]
  glycan array binding signal (z-score): 4.7
[13]
  glycan array binding signal (z-score): 0.247
[14]
  glycan array binding signal (z-score): -0.246
[15]
  glycan array binding signal (z-score): -0.02
[16]
  glycan array binding signal (z-score): -1.19
[17]
  glycan array binding signal (z-score): -0.123
[18]
  glycan array binding signal (z-score): 3.73
Gal(b1-6)Gal
  glycan array binding signal (z-score): -0.446
Gal3S(b1-3)GlcNAc
  glycan array binding signal (z-score): -0.36
[19]
  glycan array binding signal (z-score): -0.535
Gal6S(b1-4)Glc6S
  glycan array binding signal (z-score): 6.29
Gal6S(b1-4)GlcNAc
  glycan array binding signal (z-score): 0.319
[20]
  glycan array binding signal (z-score): -0.195
[21]
  glycan array binding signal (z-score): 1.66
[22]
  glycan array binding signal (z-score): -0.439
[23]
  glycan array binding signal (z-score): 4.05
[24]
  glycan array binding signal (z-score): -0.335
[25]
  glycan array binding signal (z-score): -0.066
[26]
  glycan array binding signal (z-score): 4.4
Man(a1-6)Man
  glycan array binding signal (z-score): -0.259
[27]
  glycan array binding signal (z-score): -0.424
[28]
  glycan array binding signal (z-score): 2.29
[29]
  glycan array binding signal (z-score): 0.139
[30]
  glycan array binding signal (z-score): -0.332
[31]
  glycan array binding signal (z-score): -0.617
[32]
  glycan array binding signal (z-score): 0.018
[33]
  glycan array binding signal (z-score): 4.12
[34]
  glycan array binding signal (z-score): -1.21
[35]
  glycan array binding signal (z-score): 0.194
[36]
  glycan array binding signal (z-score): 0.001
